Screens (PubChem BioAssay)
Rows were chosen to be rich in hits. Some 3% of all compounds tested hit in one or more screens of this group.
TexasRed fluor: counter-screen for TRb-SRC2 inhibitors: fluorescence interference. 0.29% of 280,000 active. TRb/SRC2 Texas Red total fluorescence interference. AID 1479. Potency, µM (series often up to 106 µM), for inactives: top-dose fluorescence change, negative = quenching; active means well fitted curve in either direction with a large enough effect; inconclusive means small, poorly fitted or top-dose-only effect
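Human TRβ ligand-binding domain (0.6 uM) and Texas Red SRC2 peptide (20 nM) in Tris buffer with 1 uM T3 and 5% DMSO were incubated with pinned compound for 5 hr at ambient temperature. Total fluorescence was computed as S + 2P (555/632 nm).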
Tau fibril FP: blocks human tau fibril formation measured by polarization. K18 P301L tau heparin fibrillization, Alexa594 FP, 6 h. 0.39% of 280,000 active. P10636. Potency, µM (highest dose often 57.7 µM), for the others: at the top dose activity, negative = inhibition, actives largely listed as inhibitors; further: nearly all actives have a fitted effect of over 55% in size
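Human K18 P301L fragment (15 uM unlabeled plus 0.24 uM Alexa 594-labeled) in 100 mM sodium acetate pH 7 with compound, aggregation induced by 20 uM heparin for 6 hr at 37 C. ThT (30 uM) added for 1 hr, then Alexa 594 FP read.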
Tau ThT inhib: blocks human tau fibril formation measured by thioflavin T; P10636; recombinant tau K18 P301L, heparin-induced fibrillization, ThT fluorescence; Potency, µM (titrated, usually from 57.4 µM), without a hit: at the top dose activity, negative = inhibition, most hits filed as inhibitors; 2.1% of 270,000 active; AID 1460; further: nearly all actives have a fitted effect of over 55% in size
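Using a mix of unlabeled (15 uM) and Alexa 594-labeled (0.24 uM) tau K18 P301L, heparin-triggered fibrillization over 6 hr at 37 C was scored by ThT fluorescence.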
TRb-SRC2 inh: TRbeta-SRC2 interaction inhibition; P10828; TRbeta-SRC2 peptide binding, fluorescence polarization; receptor liganded with 1 µM T3; Potency, µM (titrated, usually from 106 µM), for the others: at the highest dose activity change, negative = inhibition, most hits filed as inhibitors; 0.065% of 280,000 active; AID 1469;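 further: plate controls were bound peptide for no effect and peptide without receptor for full effect; nearly all actives have a fitted effect of over 50% in size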
Target sequence (P10828 whole entry, looked up): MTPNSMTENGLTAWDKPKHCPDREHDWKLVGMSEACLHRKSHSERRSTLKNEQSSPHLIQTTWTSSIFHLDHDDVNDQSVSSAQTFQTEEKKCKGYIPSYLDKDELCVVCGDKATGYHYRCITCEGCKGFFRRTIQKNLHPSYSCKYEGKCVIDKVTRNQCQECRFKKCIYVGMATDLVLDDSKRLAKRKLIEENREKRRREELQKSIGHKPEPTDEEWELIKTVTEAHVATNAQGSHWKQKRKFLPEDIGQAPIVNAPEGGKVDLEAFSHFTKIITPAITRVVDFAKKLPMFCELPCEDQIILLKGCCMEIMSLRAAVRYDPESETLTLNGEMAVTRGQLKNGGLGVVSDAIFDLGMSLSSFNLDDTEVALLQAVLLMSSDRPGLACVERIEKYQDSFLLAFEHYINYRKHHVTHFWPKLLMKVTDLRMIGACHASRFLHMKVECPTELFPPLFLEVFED
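A fluorescence polarization screen tested compounds at multiple concentrations against complex formation between 0.6 uM TRb ligand-binding domain and 20 nM Texas Red SRC2 peptide, with 1 uM T3 present; readout after 5 hr.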
Tau fluor cs: counter-screen for tau fibril formation inhibitors; 0.93% of 280,000 active; Potency, µM (doses to about 57.7 µM), without a hit: at the top dose activity change, negative = decrease; tau K18 P301L (four-repeat tau fragment) Alexa594 fluorescence, heparin fibrillization; further: nearly all actives have a fitted effect of over 55% in size
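Human K18 P301L tau (15 uM unlabeled plus 0.24 uM Alexa 594-labeled, final) in 100 mM sodium acetate pH 7 was mixed with compound and 20 uM heparin and incubated 6 hr at 37 C.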
The depositor's hits bear a star; ? = inconclusive; nt = no result shown; ! = not confirmed by another sample; [ ] = remark or other dose. Unless noted, the call rests on the fitted dose curve; in most records, active means well fitted curve in the direction sought with a large enough effect; inconclusive means small, poorly fitted or top-dose-only effect, or another doubt; inactive means no such curve, though single readings can be large; an effect the other way counts as inactive or inconclusive. Unless noted, on the % scale 0 is the no-effect control and ±100 the full control effect; potency means the concentration at half of the fitted maximal effect.

SMILES	TexasRed fluor	Tau fibril FP	Tau ThT inhib	TRb-SRC2 inh	Tau fluor cs
CCOC(=O)CC(=O)CSc1nc2ccccc2c(=O)n1CCc1ccc(S(N)(=O)=O)cc1	-5%	-7%	2%	-4%	-7%
CO[C@@H]1COC(=O)[C@H]2CCCN2C(=O)[C@@H](C)COC(=O)C/C=C\[C@H]1C	1%[11.2 µM]	-3%[11.6 µM]	-10%[11.5 µM]	5%[11.2 µM]	-9%[11.6 µM]
O=C(CSc1cccc[n+]1[O-])Nc1ccc(C(F)(F)F)cc1[N+](=O)[O-]	-3%	0%	-6%	0%	-3%
CCn1ccc2cc(S(=O)(=O)N3CCCN(C(=O)Nc4ccccc4C(F)(F)F)CC3)ccc21	4%	8%	3%	-4%	-5%
COc1cccc(OC)c1C(=O)NC(=S)Nc1cc(-c2nc3ccccc3[nH]2)ccc1Cl	2%	?	8%	0%	-17%
COC(=O)CCCC1=CC2=CC(=O)C(C)(OC(=O)c3cccs3)C(=O)C2=CN1CCc1ccccn1 (stereo unspecified)	-2%[11.2 µM]	?	11µM*!	-3%[11.2 µM]	-9%[11.6 µM]
COc1cc(/C=N/NC(=O)c2cncc(Br)c2)ccc1OC(=O)c1ccc2c(c1)OCO2	-2%	5%	-8%	9%	0%
CC(=O)c1ccc(NC(=O)Cn2c(=O)cc(C)c3c(C)nn(-c4cccc(F)c4)c32)cc1	-2%	?	-16%	3%	-25%
CCCCN(CC)C(=O)c1nn(C)c2c1CSc1ccccc1-2	-1%	?	-7%	6%	14µM*[quencher]
Cc1nc2ccc(NC(=O)c3cccc(S(=O)(=O)N(C)c4ccccc4)c3)cc2s1	1%	-12%	0%	-1%	?
O=C(COC(=O)c1cc(S(=O)(=O)N2CCc3ccccc3C2)ccc1Cl)NCc1ccco1	0%	?	32µM*	-3%	?
CSc1ccc(Cl)cc1	-6%[201 µM]	nt	nt	9%[201 µM]	nt
O=C(/C=C1\C(=O)Nc2ccccc21)/C=C1\C(=O)Nc2ccccc21	0%	?	28µM*	6%	-25%
CC(=O)N1CCc2cc(Br)cc(S(=O)(=O)CCC(=O)NCc3ccc(F)cc3)c21	-2%	-2%	2%	10%	-7%
O=S(=O)(c1cccc(-c2csc(N/N=C/c3ccco3)n2)c1)N1CCOCC1	-3%	10%	14µM*	5%	13µM*[quencher]
CCc1ccc(C2CC(=O)c3c([nH]c(C(=O)OC4CCCCCC4)c3C)C2)cc1 (stereo unspecified)	-3%	-1%	2%	3%	3%
COc1cc(/C=C2\C(=O)NN(c3ccc(C)cc3)C2=O)cc([N+](=O)[O-])c1O	-7%	-4%	13µM*	-1%	?
CCOC(=O)c1cccc(N/C=C/C(=O)c2ccc(OC)c(OC)c2)c1	1%	6%	?	6%	?
CCOc1ccccc1C(=O)Nc1c(C(=O)Nc2ccc(F)cc2)oc2ccccc12	-1%	?	5%	-5%	-27%
Cc1nn(C)c(Sc2ccccc2N)c1[N+](=O)[O-]	-2%	?	32µM*	-9%	-18%
CCNc1ccc2noc3c2c1C(=O)c1ccccc1-3	45µM*[fluorescent]	28µM*	7.9µM*	14µM*	?
COc1ccc(NC(=O)c2cc(S(=O)(=O)N3CCOCC3)cn2C)cc1Cl	10µM*[quencher]	-9%	-4%	-14%	-2%
Cc1ccc(CN2CCC(CNC(=O)c3cnn(-c4ccccc4)c3C3CCN(C(=O)OC(C)(C)C)CC3)CC2)cc1	-3%	-7%	-12%	3%	-7%
O=C1Nc2ccccc2C1Cc1ccc(Br)cc1 (stereo unspecified)	-22%	4%	-2%	2%	-14%
